In the supplement of paper PMC6555819:

Each sequence was assayed on VDR:RXRa (NR concentration 270 nM, RXRa partner concentration 90 nM) (assay: PBM binding z-score (relative to random genomic background probes); higher = stronger binding; sequences stand for … in GC…GCGATTGACAGCGTAGAATGAAGG).
Method: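 Protein-binding microarray (Agilent 4x180K custom design, double-stranded 60-nt probes: 5' GC cap, 34-nt variable region, 24-nt constant primer region; full probe sequence given). Purified or IVT nuclear receptor:RXRα heterodimers (3:1 NR:RXRα, mostly 270:90 nM) or homodimers were incubated for 1 h in PBS with 2% milk and no ligand, then detected with Alexa488 antibodies. Fluorescence from o1-orientation probes (~5 replicates averaged) was converted to z-scores against 500 random hg19 background probes. Variable regions are seed direct-repeat (DR0–DR5) sites, all their single-nucleotide variants and half-site ablations.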

First: ACTATTAGTTGACTTAGGGCATCCGATACGACGC
Second: TCCAGTAGGTTAGGGGCATTCAGAATGGCGTCGA
The PBM binding z-score of the first is lower: 0.439 for the first, 0.702 for the second.

Going from AGAATGAGGTTATACGTAGATCAGTGAAGAAAGT to ACTAGCAGGCCAAGGGTCAATCAAGATTAGTCCG, the PBM binding z-score rises from 1.31 to 2.66.

Going from CCGACTGGGGCAAGGTTACCCTAACGCACAGCCA to GCTGCTAGGTCAACAGATGGTCAGCTAAAGCTCG, the PBM binding z-score rises from 0.016 to 1.11.

First: TGAATGAGGTTAAAGATCGGGGAACGTGGCGTCG
Second: CAAACTAGGTCACAGGAAGGTCAAAGTCCGCATG
The PBM binding z-score of the first is lower: 1.61 for the first, 5.74 for the second.

First: TCTTGTAGATCAGCAGGTAAAGAAAGCTGGCCAA
Second: AATACAGGGTCATCGTAGGCCAGAGGACGCACAG
The PBM binding z-score of the first is lower: -0.142 for the first, 5.19 for the second.

Compared with TGAATGAGGTTATAAGATCAGCGAACGTTGCAAA, GGAACGAGGGCAAGTTAATAGCAGAGTTTGATGG is lower in PBM binding z-score: 0.842 for the first, 0.803 for the second.

Compared with GGAACGATGGCATTCGAGTTGATAGCATGGCGAT, TCTCGGAGGACACCAAGGTCAGAGCTTTCCAGAG is higher in PBM binding z-score: -0.32 for the first, 3.36 for the second.

Going from ATCGAGAGGTCGAGGTGAGTATAGAGAAAGGGAA to CTCGAAAGGTCGGTTGAAGTGAGTATACGGATAA, the PBM binding z-score falls from 2.41 to 1.23.

Going from TCTGCTAGGTCAGTTGGTCAGTTAACGAGCTGCC to CAAACTAGGCCACGAAAGGTCAAAGTCGAATGAC, the PBM binding z-score rises from 0.0446 to 4.9.

First: GCTAGTTGGTCAGTAAAAGGTCACATACCGGTCG
Second: TCAAGCAGGCCAGAGGGTCACTCAAGAGGTACGG
The PBM binding z-score of the first is higher: 3.89 for the first, 1.52 for the second.

Compared with ATCTCTAGGTAACAAGTTCAGTGTAAGAGAGGAC, AGTCAAAGTTCAGGACGAGGTAACGTAAAGCACG is higher in PBM binding z-score: 2.3 for the first, 2.85 for the second.

Compared with CGAACGAGGGCATGGGTTGATAGCAAATGCCGAT, ATCGAAAGTTCGTGAGGTGAGTATACAGAAAGGC is higher in PBM binding z-score: 1.45 for the first, 2.02 for the second.

Compared with GCTAGCACGCCATTTGGGTCACTCAATGACGGGC, ATCGAAGGGTCGACGAGGTGAGTATACACCGTTT is higher in PBM binding z-score: -0.0776 for the first, 4.01 for the second.

Going from GATACAGGGTCAAGGCCACAGTACGCGTATTGAT to ATCGACAGGTCGAGGTGAGTATAGAGAAAGGGAA, the PBM binding z-score falls from 4.2 to 0.389.

First: AATACAGGGTCACTAGGCGAGAGTAGGTACGAAT
Second: CGCGAAAGGTCGTGCTCAGGTGAGTATACCAAAC
The PBM binding z-score of the first is higher: 4.12 for the first, 3.57 for the second.

Compared with TATACAGGGTCATAGGCCAGAGTACGAATGTCGA, CCTACTGGGCCATAAGGTCATTGATATCAACGTT is lower in PBM binding z-score: 4.62 for the first, 3.71 for the second.

Compared with AGTCAAAGTTCACCAGGTAACGTAAGATTCAGCT, CATACTGGGCCAAAAAGGTCATTGATGCCGATAA is higher in PBM binding z-score: 4.61 for the first, 5.08 for the second.

Going from CATCGGAGGACAGAAGGTCAGAGCTGTCCGCTTT to GGAACGAGGGCATTCTAGTTGATAGCATGGCGAT, the PBM binding z-score rises from 1.06 to 1.81.

Compared with GATACAGGGTCAGCTAGAGGCCAGAGTGTGGAAA, CGAACTAGGTCATTGACAGGAGAGTGAATAGTAA is lower in PBM binding z-score: 3.39 for the first, 1.62 for the second.

Compared with AGAATGCGGTTATTAAGATCAGGGAATTGCGGTC, ACTAGTTGGTCAGCTGAGGTCACATACAATTCGG is higher in PBM binding z-score: -0.302 for the first, 4.21 for the second.
